Assay [1] deals with Human papillomavirus type 1a protein E7 (residues 44-93). In words: HPV1a E7 fragment binders on microarrays, primary screen, biochemical, small-molecule microarray, residues 44-93, 635 nm fluorescence (AID 1108).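 Further: E7 fragment applied at 1 µg/mL in TBST for 1 h at 4 C; score combines spot fluorescence with its signal to noise ratio.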 The following applies: small-molecule microarray binding, fluorescence 635 nm; higher = more signal.
Assay [2] in a line: modulators of HCV replicon luciferase signal, primary screen, HCV replication inhibitor project, Huh7 cells, luciferase reporter (AID 1109).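 Further: huh7 hepatoma cells harbouring a luciferase neomycin HCV replicon reporter; luciferase luminescence as measure of HCV replicon replication; test concentration not given here.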 Particulars: 48 h, higher = more signal. (Replicon systems follow genome replication, usually without infectious particles.)
Assay [3] addresses Left-right determination factor 2 (Homo sapiens) (UniProt O00292). In words: LEFTY2 binders on small-molecule microarrays, primary screen, biochemical, small-molecule microarray, 635 nm fluorescence scan (AID 1110). Particulars: LEFTY2 binding, higher = more signal.
Assay [4] concerns the target Calmodulin-1 (Homo sapiens) (UniProt P0DP23). Put plainly: CALM1 binders on microarrays, EGTA buffer, profiling panel, biochemical, small-molecule microarray, Cy5-labelled CALM1 (AID 1111).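 Further: labelled calmodulin applied in Tris saline Tween buffer holding calcium plus EGTA and DTT.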 The following applies: Cy5-CALM1 binding fluorescence, higher = more signal.
Assay [5] has the same target. Put plainly: calcium-bound CALM1 binders on microarrays, profiling panel, artefact control for SMM control-protein annotation, biochemical, small-molecule microarray, Cy5-labelled CALM1, plus calcium (AID 1112).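 Further: score merges spot fluorescence with signal to noise from triplicate slides.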 The following applies: Cy5-CALM1 binding fluorescence, higher = more signal.
Assay [6] is described as follows: small-molecule microarray binders of probe aWnt5a, primary screen, biochemical, biotinylated probe, 635/667 nm fluorescence (AID 1113).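 Further: score merges 667 nm fluorescence intensity with signal-to-noise per printed feature.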 Particulars: higher = more signal.
The nature of assay [7]: small-molecule microarray binders of probe aShh, primary screen, biochemical, biotinylated probe, 635/667 nm fluorescence (AID 1114).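 Further: probe is biotin-labelled aShh protein from a stem cell growth factor screen; measures binding of labelled protein to compounds printed on the slide; score merges feature fluorescence at 667 nm with signal-to-noise.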 The following applies: higher = more signal.
Assay [8] is described as follows: small-molecule microarray binders of probe aNog, primary screen, biochemical, biotinylated probe, 635/667 nm fluorescence (AID 1115).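 Further: probe is biotinylated aNog protein used at 0.15 µg/mL for 1 h at 4 C; z-score combines 667 nm fluorescence of each spot with its signal to noise.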 The following applies: higher = more signal.
Assay [9] has as its target Torsin-1A-interacting protein 1 (Homo sapiens) (UniProt Q5JTV8). In words: LAP1 binders from COS7 cell lysate, primary screen, small-molecule microarray, 635/667 nm fluorescence (AID 1116). Particulars: COS7-hLAP1 lysate binding, 635 nm fluorescence, higher = more signal.
The target in assay [10] is Alpha-bungarotoxin (Bungarus multicinctus) (UniProt P60615). Put plainly: alpha-bungarotoxin binders on microarray, profiling panel, artefact control for SMM control protein annotation, biochemical, small-molecule microarray, Alexa647 label, 635/667 nm fluorescence (AID 1117). The following applies: alpha-BTX-A647 binding fluorescence, higher = more signal.
Another assay concerns the target Albumin (Bos taurus) (UniProt P02769). Put plainly: bovine serum albumin binders on microarray, profiling panel, artefact control for SMM control protein annotation, biochemical, small-molecule microarray, Alexa647 label, 635/667 nm fluorescence (AID 1118).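 Further: score merges 667 nm emission intensity and signal-to-noise per printed compound spot.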 The following applies: BSA-A647 binding, fluorescence 635 nm, higher = more signal.
The nature of assay [11]: small-molecule microarray binders of probe aXIP, primary screen, biochemical, NeuroSMM set, 635/667 nm fluorescence (AID 1119).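 Further: probe is the protein aXip251-270 applied at 1 µg/mL to compound-printed slides; binding of probe to printed compounds measured as 667 nm fluorescence plus signal to noise.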 Particulars: higher = more signal, called active from +8 up or from −8 down.
Assay [12] in a line: small-molecule binders of probe aNOTCH3, primary screen, biochemical, small-molecule microarray, 635/667 nm fluorescence (AID 1120).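 Further: probe is a biotin-tagged antibody raised against NOTCH3 rather than NOTCH3 protein; score merges spot fluorescence near 667 nm with spot signal to noise.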 Particulars: higher = more signal.
Assay [13] is described as follows: small-molecule binders of probe aNOTCH2, primary screen, biochemical, small-molecule microarray, 635/667 nm fluorescence (AID 1121).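 Further: score merges feature fluorescence read at 667 nm with its signal to noise.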 The following applies: higher = more signal.
Assay [14] has as its target Carbonic anhydrase 2 (Homo sapiens) (UniProt P00918). Put plainly: CAII small-molecule binders, profiling panel, biochemical, small-molecule microarray, Alexa647-labelled CAII (AID 1122). The following applies: CAII-A647 binding fluorescence, higher = more signal.
Assay [15] can be described thus: COS7 lysate on small-molecule microarray, probe aHis, 635 nm (AID 1123).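 Further: z-score combines 667nm fluorescence intensity with signal-to-noise per printed compound spot.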 Particulars: COS7 cell lysate, fluorescence, higher = more signal.
A short description of assay [16]: compound binding in COS7 lysate, probe aLAP1, primary screen, cell lysate, small-molecule microarray (AID 1124).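 Further: lysate comes from COS7 cells expressing LAP1 and is applied at 0.3 µg/mL; score merges spot fluorescence near 667 nm with signal-to-noise over triplicate slides.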 The following applies: probe aLAP1, fluorescence, higher = more signal.
A further assay deals with Sam68 (KHDRBS1). In words: Sam68 small-molecule binders, primary screen, biochemical, small-molecule microarray, 635 nm fluorescence (AID 1125).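 Further: score merges 667 nm channel intensity with signal to noise over triplicate slides.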 The following applies: small-molecule microarray binding, higher = more signal.
For assay [17], the system named is Chordin-like protein 2 (CHRDL2). In words: CHRDL2 small-molecule binders, primary screen, biochemical, small-molecule microarray, 635 nm fluorescence (AID 1126).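 Further: printed compound slides probed with Chrdl2 protein at 4 µg/mL for 1 h at 4 C; score merges 667 nm emission intensity with signal to noise over three replicate slides.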 Particulars: small-molecule microarray binding, fluorescence 635 nm; higher = more signal.
The target in assay [18] is Concanavalin-A (Canavalia ensiformis) (UniProt P02866). Put plainly: ConA small-molecule binders, primary screen, artefact control for SMM control protein annotation, biochemical, small-molecule microarray, Alexa647 label, 635 nm (AID 1127).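 Further: z combines 667 nm emission intensity with signal-to-noise across three replicate slides.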 The following applies: ConA-A647 binding fluorescence, higher = more signal.

Calls of active or inactive are those of the source.

Sequence of Left-right determination factor 2 (Homo sapiens) (O00292 whole entry, looked up): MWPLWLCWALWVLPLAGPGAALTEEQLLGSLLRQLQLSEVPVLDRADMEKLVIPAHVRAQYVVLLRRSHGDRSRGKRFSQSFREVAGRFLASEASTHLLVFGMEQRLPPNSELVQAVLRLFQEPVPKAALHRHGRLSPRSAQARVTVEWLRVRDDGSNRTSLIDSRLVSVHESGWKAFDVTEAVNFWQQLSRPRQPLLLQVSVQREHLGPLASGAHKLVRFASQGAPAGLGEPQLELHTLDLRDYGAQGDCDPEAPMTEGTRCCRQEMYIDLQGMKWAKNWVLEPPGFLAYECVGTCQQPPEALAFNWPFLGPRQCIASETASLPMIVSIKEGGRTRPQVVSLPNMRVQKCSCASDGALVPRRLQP
Sequence of Torsin-1A-interacting protein 1 (Homo sapiens) (Q5JTV8 whole entry, looked up): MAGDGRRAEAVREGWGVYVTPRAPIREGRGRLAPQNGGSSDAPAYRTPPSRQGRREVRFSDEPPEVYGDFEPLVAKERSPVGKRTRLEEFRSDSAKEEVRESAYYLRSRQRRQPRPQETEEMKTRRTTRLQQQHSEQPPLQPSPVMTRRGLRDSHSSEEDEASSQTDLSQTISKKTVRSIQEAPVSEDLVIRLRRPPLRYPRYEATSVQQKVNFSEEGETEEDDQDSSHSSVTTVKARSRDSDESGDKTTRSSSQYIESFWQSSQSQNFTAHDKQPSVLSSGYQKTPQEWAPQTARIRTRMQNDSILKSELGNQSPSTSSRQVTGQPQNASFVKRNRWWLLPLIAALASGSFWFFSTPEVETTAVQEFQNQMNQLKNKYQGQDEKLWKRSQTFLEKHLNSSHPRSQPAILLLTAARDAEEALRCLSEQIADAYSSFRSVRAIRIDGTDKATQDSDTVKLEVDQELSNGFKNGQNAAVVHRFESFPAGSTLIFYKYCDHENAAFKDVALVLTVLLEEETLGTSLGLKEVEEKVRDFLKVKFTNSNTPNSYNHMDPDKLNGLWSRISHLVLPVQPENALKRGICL
Sequence of Concanavalin-A (Canavalia ensiformis) (P02866 whole entry, looked up): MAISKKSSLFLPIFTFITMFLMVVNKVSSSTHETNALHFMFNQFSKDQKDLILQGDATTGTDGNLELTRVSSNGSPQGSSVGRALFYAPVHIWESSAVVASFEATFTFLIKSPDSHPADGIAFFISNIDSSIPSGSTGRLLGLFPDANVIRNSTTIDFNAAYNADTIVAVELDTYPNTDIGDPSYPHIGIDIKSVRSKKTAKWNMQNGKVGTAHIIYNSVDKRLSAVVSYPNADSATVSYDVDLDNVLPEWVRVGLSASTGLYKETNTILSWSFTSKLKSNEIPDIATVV
Sequence of Albumin (Bos taurus) (P02769 whole entry, looked up): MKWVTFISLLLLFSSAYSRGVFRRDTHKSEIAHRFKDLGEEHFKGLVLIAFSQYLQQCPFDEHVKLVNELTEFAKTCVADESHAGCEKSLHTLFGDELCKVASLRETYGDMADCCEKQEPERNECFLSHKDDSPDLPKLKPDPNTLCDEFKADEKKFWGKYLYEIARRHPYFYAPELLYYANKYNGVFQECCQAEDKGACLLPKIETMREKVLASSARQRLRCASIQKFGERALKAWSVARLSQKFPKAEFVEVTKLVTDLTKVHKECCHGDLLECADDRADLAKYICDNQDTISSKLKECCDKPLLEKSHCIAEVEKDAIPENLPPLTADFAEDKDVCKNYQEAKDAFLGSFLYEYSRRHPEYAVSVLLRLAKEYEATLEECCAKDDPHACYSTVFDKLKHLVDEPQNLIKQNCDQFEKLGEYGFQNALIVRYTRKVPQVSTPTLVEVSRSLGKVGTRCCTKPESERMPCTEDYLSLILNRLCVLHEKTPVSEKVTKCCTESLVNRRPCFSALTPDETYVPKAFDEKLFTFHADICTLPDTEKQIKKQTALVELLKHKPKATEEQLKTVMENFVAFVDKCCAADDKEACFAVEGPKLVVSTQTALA
Sequence of Alpha-bungarotoxin (Bungarus multicinctus) (P60615 whole entry, looked up): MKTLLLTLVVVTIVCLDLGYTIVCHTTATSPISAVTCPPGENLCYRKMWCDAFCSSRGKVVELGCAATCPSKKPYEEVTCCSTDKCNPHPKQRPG

`Cc1ccccc1C(O)C1C=CC2C(=O)N(C)C(=O)C2N1Nc1ccc([N+](=O)[O-])cc1[N+](=O)[O-]` (stereo not given): the composite z-score came out at 1.45 in assay [1]; 0.0979 in [3]; 1.43 in [4]; 1.08 in [5]; 0.14 in assay [6]; 0.254 in [7]. Moreover, the composite z-score was -0.235 in assay [8]; 1.24 in assay [9]; 1.36 in assay [10]; 0.953 with Albumin (Bos taurus); 0.338 in assay [12]; -0.108 in assay [13]. For the same molecule, the composite z-score was 0.671 in assay [14]; 2.47 in assay [15]; 0.288 in assay [16]; 1.29 in the assay on Sam68 (KHDRBS1); -0.723 in [17]; 1.16 in assay [18]. Moreover, in [2], the z-score was determined as 0.265. Further, the composite Z-score in assay [11] is 0.451 (inactive).

For `COc1cc2c(cc1OC)CN(C(=O)[C@@H]1[C@H]3C(=O)O[C@H](c4ccccc4)[C@H](c4ccccc4)N3[C@H](c3ccc(OCCO)cc3)[C@@]13C(=O)Nc1ccc(C#CCCO)cc13)CC2`, the composite z-score in assay [1] turned out to be 1.44; in assay [3] it was 1.01; in [4] it was 1.73; in assay [5] it was 1.01; in assay [6] it was 0.265; in [7] it was 0.391. The composite z-score in assay [8] was 1.8; in [9] it was 1.33; in [10], 1.36; with Albumin (Bos taurus), 0.379; in [12], 0.81; in [13], -0.0669. In addition, the composite z-score is 0.428 in assay [14]; 2.92 in assay [15]; 0.364 in [16]; 1.3 in the assay with Sam68 (KHDRBS1); 0.703 in assay [17]; 1.02 in assay [18]. The molecule further came in with a z-score in [2] of -1.53. Moreover, the composite Z-score in assay [11] was 1.29 (inactive).

With `CCN(CC)c1ccc(N2CC=CC34O[C@@H]5/C=C\CCCOC(=O)C5[C@H]3C(=O)N(CCCCCCO)[C@@H]4C2=O)cc1` (stereo not given in full), the composite z-score was -0.117 in assay [1]; -1.76 in assay [3]; -1.18 in assay [4]; -1.05 in assay [5]; -0.139 in assay [6]; 0.147 in assay [7]. Moreover, the composite z-score in assay [8] is -0.0439; in [9] it was 1.26; in assay [10], -0.855; with Albumin (Bos taurus) it was 0.248; in [12], -0.194; in [13], -0.145. The composite z-score was 0.898 in [14]; 0.846 in assay [15]; 0.613 in assay [16]; -0.32 in the assay with Sam68 (KHDRBS1); -2.28 in assay [17]; -0.642 in assay [18]. This molecule showed a z-score in assay [2] of 0.444. Further, the composite Z-score in assay [11] was 0.703 (inactive).

As to `COCCCNC(=O)[C@@]1(Cc2ccccc2)COC(c2ccc(OCCCO)cc2)=N1`, the composite z-score is 0.952 in [1]; -1.08 in assay [3]; 0.525 in assay [4]; 0.361 in assay [5]; 0.199 in assay [6]; 0.289 in assay [7]. Further, the composite z-score in assay [8] was -0.573; in assay [9], 1.03; in assay [10], 0.943; in the assay with Albumin (Bos taurus) it was 0.838; in assay [12], 0.0813; in [13], -0.0307. Further, the composite z-score in assay [14] was 0.739; in [15] it was 3.02; in [16], 0.77; in the assay on Sam68 (KHDRBS1) it was 1.31; in assay [17], -0.554; in [18] it was 0.825. The same molecule registered a z-score in [2] of -0.409. The composite Z-score in assay [11] was 0.6 (inactive).

As for `CCOC(=O)C[C@H]1[C@H](OC(=O)Cc2ccc3c(c2)OCO3)[C@@H](NC(=O)c2ccccc2)c2cc(OCCCO)ccc2N1C(=O)c1ccccc1`, the composite z-score was 0.487 in assay [1]; 0.24 in assay [3]; 0.334 in assay [4]; -0.469 in assay [5]; -0.128 in assay [6]; -0.221 in [7]. Besides, the composite z-score was -0.18 in [8]; 0.223 in assay [9]; 0.652 in assay [10]; -0.359 with Albumin (Bos taurus); -0.0573 in assay [12]; -0.121 in assay [13]. Further, the composite z-score was found to be 0.0488 in [14]; 0.525 in assay [15]; 0.379 in assay [16]; 0.425 with Sam68 (KHDRBS1); 0.434 in assay [17]; 0.374 in assay [18]. Also, the z-score in [2] was -0.183. In addition, the composite Z-score in assay [11] is 0.713 (inactive).

These data come from PubChem BioAssay.
